About 83,000 compounds went through this panel and 20% of them were active in at least one assay; those are over-represented in the sample as a whole.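 Each cell line was grown in a 96-well plate and treated with one concentration of compound for 48 hours. Values below 10 were considered active.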 Unmarked numbers belong to inactive results. Active and inactive are the calls of the source.

The experiment concerns SNB-75 CNS. Kind of experiment: NCI-60 one-dose screen, 48 h (100 = growth as untreated, 0 = no growth, -100 = all killed). The settings on record: 10 µM unless noted.
As for `COC(=O)[C@]12CC[C@@H](C)[C@H](C)[C@@H]1C1=CC[C@@H]3[C@@]4(C)C(C=O)=C[C@@](C)(COC(C)=O)[C@@H]4[C@H](O)C[C@@]3(C)[C@]1(C)CC2`, the growth was -9.48% (active). With `CCc1c2c(nc3ccc(OC(=O)OCc4ccc(B5OC(C)(C)C(C)(C)O5)cc4)cc13)-c1cc3c(c(=O)n1C2)COC(=O)[C@]3(O)CC`, the growth is -21.5% (active). The result for `N#Cc1c(N2CCNCC2)nc2sc3cc(Cl)c(Cl)cc3n2c1=N` reads 62.2%; that for `Cc1ccc(/C=C/c2c(C(=O)/C=C/c3ccc(C(F)(F)F)cc3)c(C)nc3ccccc23)cc1`, -42.5% (active); that for `COc1ccc2c(c1)[nH]c(=O)c1c3cccnc3cn21`, 40.5%. The result for `COc1ccc2c(c1)C(=O)/C(=C/c1cccc(OCC(=O)Nc3nc(C)c(C)s3)c1)O2` reads -95.3% (active). The result for `COc1cccc(-c2nn(-c3ccccc3)cc2-c2ccnc(NCCNC(=O)c3ccccc3)c2)c1` reads 71.1%; that for `COC(=O)/C=C1\S/C(=N\NS(=O)(=O)c2ccc(C)cc2)N(c2ccccc2)C1=O`, 83.8%; that for `Cc1ccc(-c2cc3c(cc2O)C2CCCCC2(N2CCOCC2)O3)cc1` (configuration not stated), 75.4%. As for `CCOc1ccccc1-c1cc(-c2cccs2)c(C#N)c(=O)[nH]1`, the growth is 45.8%. In the case of `N#Cc1nc(C#N)c(Sc2ccccc2)c(Sc2ccccc2)c1Sc1ccccc1` it was -61.2% (active); in that of `CCN1CCN(c2cc(C)nc(NCc3cc(Nc4ccnc5cc(Cl)ccc45)ccc3F)n2)CC1`, 79%.

Source of the values: PubChem BioAssay (NCI).
